From PubChem BioAssay (NCI)
The panel holds about 79,000 compounds, 15% with a hit somewhere; the sample as a whole holds those more often. Unmarked numbers belong to inactive results. Activity calls are given as the source filed them. Rule as the data show it: active = growth inhibition above about 70%; inactive = the rest.

What was measured:
[1] = NCI Yeast Anticancer Drug Screen. Data for the rad50 strain (AID 155);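 also: 0% = growth of vehicle-only cultures of the same strain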; details: S. cerevisiae rad50 strain growth inhibition, active compounds read high
Outline: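 Vehicle-treated cultures provide the reference for the growth inhibition reported for compound-exposed, repair-deficient yeast.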

[2] = NCI Yeast Anticancer Drug Screen. Data for the mec2-1 strain (AID 157); details: S. cerevisiae mec2-1 strain, active compounds read high
Outline: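 Using mec2-1 yeast: add compound, measure growth, express inhibition versus vehicle-treated cultures.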

[3] = NCI Yeast Anticancer Drug Screen. Data for the sgs1 mgt1 strain (AID 161);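 also: 0% = growth of cultures given vehicle only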; details: S. cerevisiae sgs1 mgt1 strain, active compounds read high
Outline: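 Growth of a repair-deficient yeast mutant was monitored after compound treatment and expressed as inhibition relative to vehicle-treated cultures.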

[4] = NCI Yeast Anticancer Drug Screen. Data for the cln2 rad14 strain (AID 165);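 also: 0% = growth equal to vehicle treated cultures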; details: S. cerevisiae cln2 rad14 strain, active compounds read high
Outline: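 Yeast strain cln2 rad14, bearing defects in cell cycle control and DNA repair, serves as the test system; values reflect growth inhibition compared with vehicle.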

[5] = NCI Yeast Anticancer Drug Screen. Data for the bub3 strain (AID 167); details: S. cerevisiae bub3 mutant strain, active compounds read high
Outline: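 Mutant yeast screening strain plus compound; vehicle-treated cultures serve as the 0% inhibition reference.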

[6] = NCI Yeast Anticancer Drug Screen. Data for the mlh1 rad18 strain (AID 175); details: S. cerevisiae mlh1 rad18 strain growth inhibition, active compounds read high
Outline: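 Steps: expose repair-defective yeast to compound; measure growth; express inhibition against vehicle-treated controls.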

[7] = at 5.0 µM (retest, dose inferred, filed as 0.5)
[8] = at 50.0 µM (retest, dose inferred, filed as 5.0)

SMILES	growth inhibition [1, 7]	growth inhibition [1, 8]	growth inhibition ([1]; at 50.0 µM)	growth inhibition [2, 7]	growth inhibition [2, 8]	growth inhibition ([2]; at 50.0 µM)	growth inhibition [3, 7]	growth inhibition [3, 8]	growth inhibition ([3]; at 50.0 µM)	growth inhibition [4, 7]	growth inhibition [4, 8]	growth inhibition ([4]; at 50.0 µM)	growth inhibition [5, 7]	growth inhibition [5, 8]	growth inhibition ([5]; at 50.0 µM)	growth inhibition [6, 7]	growth inhibition [6, 8]	growth inhibition ([6]; at 50.0 µM)
NC(=S)N/N=C/c1ccc([N+](=O)[O-])o1	11%	27%	66%	3%	14%	43.7%	4%	24%	65.2%	-3%	2%	13.7%	10%	45%	24.2%	13%	43%	75.3% (active)
CC(=O)Oc1ccc2ccccc2c1CN(Cc1c(OC(C)=O)ccc2ccccc12)C(C)=O	9%	64%	88.8% (active)	9%	53%	72.8% (active)	4%	84% (active)	89.6% (active)	3%	88% (active)	93.8% (active)	3%	80% (active)	93.8% (active)	11%	85% (active)	55%
Cc1cc(NC(=S)SCc2ccc(F)cc2)ccc1Br	49%	99% (active)	90.7% (active)	32%	100% (active)	92.8% (active)	58%	100% (active)	91.8% (active)	46%	99% (active)	90.7% (active)	56%	100% (active)	92.3% (active)	33%	98% (active)	91.4% (active)
COc1ccc(N)c([N+](=O)[O-])c1	-5%	13%	41.8%	1%	23%	58%	-2%	12%	69.5%	-1%	10%	39%	2%	30%	48.9%	-4%	31%	27.9%
COC(=O)CCN1c2ccccc2Sc2ccccc21	-14%	38%	48.8%	-23%	21%	23.1%	-13%	30%	47.5%	31%	42%	23.4%	16%	62%	12.1%	-15%	49%	64.7%
CCOC(=O)c1cn(CC)c2cc(-n3cccc3)ccc2c1=O	-3%	28%	31.4%	-1%	21%	20.6%	-2%	39%	56.4%	-2%	17%	22.2%	0%	27%	33.5%	1%	50%	47.2%
S=C(CSc1ccccc1)Nc1cccc2ccccc12	15%	82% (active)	77% (active)	-12%	51%	28.4%	-4%	67%	31.3%	-11%	72% (active)	58.5%	4%	81% (active)	81.7% (active)	1%	81% (active)	79.5% (active)
COc1cc(/C=C2\S/C(=N/Nc3nc(-c4ccc(Br)cc4)cs3)NC2=O)cc(OC)c1OC	-2%	67%	84.8% (active)	-23%	74% (active)	76.2% (active)	-9%	86% (active)	97.8% (active)	-6%	71% (active)	80.2% (active)	31%	97% (active)	95.3% (active)	2%	75% (active)	91.5% (active)
Cc1ccc(N=Nc2ccc(N)c3ccccc23)c(S(N)(=O)=O)c1	-4%	38%	27.1%	0%	24%	1.95%	-1%	51%	44.9%	-2%	29%	70.8% (active)	-6%	61%	22.2%	0%	61%	13.1%
CCCCCCCCCCCCCCCC[n+]1ccc(/C=C/c2ccccc2)cc1	75% (active)	95% (active)	98.4% (active)	100% (active)	96% (active)	98.8% (active)	99% (active)	98% (active)	98.5% (active)	46%	94% (active)	97.8% (active)	88% (active)	97% (active)	97.8% (active)	99% (active)	98% (active)	97.7% (active)
